An excerpt weighted towards active compounds, which were near 4% of everything screened.
BoNT-F LC inh: inhibitors of Botulinum neurotoxin F light chain protease; 360,000 compounds, 0.22% hits; Multiplex microsphere protease cleavage assay, flow cytometry; inhibition, % at 10 µM; in the data active means inhibition above about 35%, passing the limit was not always enough; inconclusive means no clear call, values can overlap the other calls
Anthrax LF inh2: blocks Bacillus anthracis lethal factor protease; 360,000 compounds, 0.12% hits; inhibition, % at 10 µM; P15917; multiplex microsphere protease cleavage assay, LF
BoNT-A LC inh2: blocks Botulinum neurotoxin A light chain protease. multiplex microsphere protease substrate cleavage, flow cytometry. inhibition, % at 10 µM. 360,000 compounds, 0.17% hits
MazEF act: MazEF (E. coli) toxin RNase activation; P0AE70; FAM/BHQ RNA-DNA oligo cleavage fluorescence, 5 h; activation, % at 20 µM; 350,000 compounds, 0.32% hits; AID 504720; in the data active means activation above about 50%
Target sequence (P0AE70 whole entry, looked up): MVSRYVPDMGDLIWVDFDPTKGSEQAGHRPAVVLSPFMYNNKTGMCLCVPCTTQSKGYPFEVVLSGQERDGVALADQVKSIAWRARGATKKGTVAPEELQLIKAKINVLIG
VHR inh abs: DUSP3 (human) phosphatase inhibition | inhibition, % at 13.3 µM | P51452 | recombinant VHR phosphatase, pNPP absorbance | 290,000 compounds, 0.52% hits; in the data active means inhibition above about 50%
Target sequence (P51452 whole entry, looked up): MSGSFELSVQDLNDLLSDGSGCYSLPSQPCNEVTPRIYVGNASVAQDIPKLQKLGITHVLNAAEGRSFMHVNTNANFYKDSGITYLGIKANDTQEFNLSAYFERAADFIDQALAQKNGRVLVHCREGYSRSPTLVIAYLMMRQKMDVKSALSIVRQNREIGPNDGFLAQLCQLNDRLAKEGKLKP
Autofluor counter: compound fluorescence in toxin protease inhibitor counterscreen. compound autofluorescence counterscreen, microsphere flow cytometry; hits give high values. fluorescence intensity (concentration not given with the values). 360,000 compounds, 3.1% hits. AID 624483; in the data active means fluorescence intensity above about 16000; inconclusive means no clear call, values can overlap the other calls
Hits are given with their value; – = inactive; ? = inconclusive; · = not tested or not shown; + = active, no number. Unless noted, no stated cut-off is given here; in the data, active means inhibition above about 30%; inconclusive means no clear call, values can overlap the other calls; inactive means below that.

SMILES | BoNT-F LC inh | Anthrax LF inh2 | BoNT-A LC inh2 | MazEF act | VHR inh abs | Autofluor counter
CCOC(=O)c1ccc(NC(=O)CN2C(=O)CNC2=O)cc1 | – | – | – | – | – | 23272
O=C(Cc1ccccc1)Nc1cccc(N2CCCC2)c1 | – | – | ? | – | – | 22002
O=C(c1ccccc1F)N1CCN(c2ccccc2F)CC1 | – | – | – | – | 53.4 | –
Cc1cc(OCCCCN2C(=O)NC(C)(C)C2=O)cc(C)c1Cl | – | – | – | – | – | 23207
Cc1cc(=O)n(Cc2ccc(OC(C)C)cc2)c(=S)[nH]1 | – | – | – | – | 52.5 | –
COc1ccc(N(C(=O)c2ccncc2)S(=O)(=O)c2cccs2)cc1 | – | – | – | – | – | –
CCCn1c(SCC(=O)NC2CCCCC2)nnc1-c1ccco1 | – | – | – | – | 57.6 | –
Cc1cc(C)nc(SC2CC(=O)N(c3ccc(Cl)cc3)C2=O)n1 (stereo not given) | ? | – | – | – | – | –
CCC(CO)Nc1ccc([N+](=O)[O-])c2cccnc12 (stereo not given) | – | – | – | – | – | 22808
Cc1cnc(C(=O)OCC(=O)c2c[nH]c3ccccc23)cn1 | ? | – | – | – | · | –
O=C(c1ccccc1)c1c[nH]c(C(=O)NCCCn2ccnc2)c1 | – | – | – | – | – | –
COc1cccc(CNC(=O)CCNC(=O)c2ccc(Br)o2)c1 | – | – | – | – | – | –
Cc1cc(Cl)ccc1OCC(=O)N1CCCCC1 | – | – | – | – | – | –
CCOC(=O)c1cc(C#N)c(SCc2cccc3ccccc23)nc1C | – | – | – | – | – | –
CNC(=O)C1CC(=O)N(Cc2ccc(OC)c(OC)c2)C(=Nc2ccc(OC)cc2)S1 (stereo not given) | – | – | – | – | – | –
CN(C)Cc1c(C(=O)N/N=C/c2cccc(OCc3ccc(F)cc3)c2)nnn1-c1nonc1N | – | – | – | 99 | – | –
CC1(C)CC(=O)C2=C(C1)NCN(Cc1ccccc1)C2 | – | – | – | – | – | 16534
CC(=O)/C(=N\Nc1ccccc1)Sc1nnc(-c2ccccc2)n1-c1ccccc1 | – | – | – | – | – | –
CC(=NCC1CCCO1)c1c(O)n(C)c(=O)n(C)c1=O (stereo not given) | – | – | – | – | – | 20914
CN(C(=O)COC(=O)Cc1c(Cl)cccc1Cl)C1CCS(=O)(=O)C1 (stereo not given) | – | – | – | – | · | –
O=C(NCCCCNC(=O)c1ccc(Br)s1)c1ccc(Br)s1 | – | – | ? | – | – | 20047
Cn1nnc2cc(C(=O)N3CCN(c4ccccn4)CC3)ccc21 | – | – | – | – | 53 | –
Cc1ccccc1OC(=O)CCC(=O)OCCCC(F)(F)C(F)(F)F | – | – | – | – | – | –
COc1ccccc1N1CCN(C(=O)Cn2c(=O)oc3cc(S(=O)(=O)N4CCCC4)ccc32)CC1 | – | – | – | – | – | –
CN(Cc1ccc(F)cc1)C(=O)C(Cc1ccccc1)NC(=O)c1ccccc1 (stereo not given) | – | – | – | – | · | –
SMILES | BoNT-F LC inh | Anthrax LF inh2 | BoNT-A LC inh2 | MazEF act | VHR inh abs | Autofluor counter
Cc1cc(=O)[nH]c(SCc2ccccc2)n1 | – | – | – | – | – | –
Cc1cc(N2C(=O)C3C4c5ccccc5C(c5ccccc54)C3C2=O)no1 (stereo not given) | – | – | – | – | – | 21886
Cc1ccc(S(=O)(=O)CC(C)N2CCOCC2)c(S(=O)(=O)CC(C)N2CCOCC2)c1 (stereo not given) | – | – | – | – | – | 23181
CCOC(=O)CSc1nnc(NCC(=O)OC)c(=O)[nH]1 | – | – | – | – | – | 21379
CCOC(=O)C1CCCn2c1nc1sc3c(c1c2=O)CCCC3 (stereo not given) | – | – | – | – | – | 23606
O=C1c2cccc3c(O)ccc(c23)C(=O)N1Cc1ccccc1 | 111 | 51 | – | 380 | – | –
COCCN(CCOC)c1cc(C)c(C#N)c2nc3ccccc3n12 | – | – | – | – | – | –
COc1ccc(S(=O)(=O)N(C(C)=O)c2ccc3oc(=O)sc3c2)cc1 | – | – | – | – | – | 20711
O=C(OCCCN=C1NS(=O)(=O)c2ccccc21)c1ccccc1F | – | – | – | – | – | 20170
COC(=O)C1CCN(S(=O)(=O)c2ccc(OC)cc2)CC1 | – | – | – | – | – | 24359
CCCc1cc(N2CCN(C(=O)c3ccco3)CC2)n2c(nc3ccccc32)c1C#N | – | – | – | – | – | –
COc1ccc(C(CNC(=O)C2CCN(S(=O)(=O)c3ccc(F)cc3)CC2)N(C)C)cc1 (stereo not given) | – | – | – | + | – | –
C=CCSc1n[nH]c(-c2ccc(OCCCC)cc2)n1 | – | – | – | – | – | 16907
C/C(=C\c1ccccc1)CN1CCN(c2ccccc2)CC1 | – | – | – | – | – | 21899
CC(/C=C/c1ccccc1)=N\Nc1nc(-c2ccccc2)cs1 | – | – | – | – | – | 24306
COc1nc(N(C#N)CC(N)=O)nc(N2CCCC2)n1 | – | – | – | – | – | 20491
COc1ccc(CNC(=O)CCNS(=O)(=O)c2ccc(Cl)cc2)cc1 | – | – | – | – | – | –
CCOC(=O)N1CCN(C(=O)CSCC(=O)Nc2nc(-c3ccccc3)cs2)CC1 | – | – | – | – | – | 23127
CC(C)NC(=O)Cn1nc(C(F)(F)F)c2c1CCC2 | – | – | – | – | – | ?
COC(=O)c1ccc(/C=N/Nc2nc(-c3ccc(C)cc3)cs2)cc1 | – | – | – | 52.4 | – | –
CC(c1ccccc1)n1c(Cn2ncc3ccccc3c2=O)n[nH]c1=S (stereo not given) | – | – | – | – | – | –
CC(c1nccs1)N(C)c1nc2nonc2nc1NC1CC1 (stereo not given) | – | – | – | – | – | –
O=C(Nc1ccc2c(c1)OCO2)Nc1ccc(Cl)cc1Cl | – | – | – | – | – | –
Cc1ccc2nc(NC(=O)c3ccc(Cn4cc(Cl)cn4)o3)sc2c1 | ? | – | – | – | – | –
Cc1ccc(CNC(=O)c2ccc(N3CCCC3=O)cc2)cc1 | – | – | – | – | – | –
SMILES | BoNT-F LC inh | Anthrax LF inh2 | BoNT-A LC inh2 | MazEF act | VHR inh abs | Autofluor counter
COc1cc(NC(=O)c2ccc(Br)cc2)c(OC)cc1NC(=O)c1ccccc1 | ? | – | – | – | – | –
CCCc1cc(-c2n[nH]c(C)c2-c2ccc(C(=O)OCC)o2)c(O)cc1O | – | – | – | – | – | 19356
CCc1ccccc1NC(=O)CNC(=O)CNC(=O)C1CCCCC1 | – | – | – | – | · | –
COc1ccc(-c2csc3nc(-c4ccc(C)cc4)oc(=O)c23)cc1OC | – | – | – | – | 91.8 | –
COC(=O)C1=C(C)C(c2cccs2)NC(=O)N1C (stereo not given) | – | – | ? | – | – | 16502
CCOC(=O)Cn1c(S(=O)(=O)Cc2cccc(F)c2)nc(-c2ccccc2)c1-c1ccccc1 | – | – | – | – | – | –
COc1ccccc1NS(=O)(=O)c1ccc(N/N=C/c2ccccc2OCC(=O)O)c([N+](=O)[O-])c1 | – | – | – | – | – | –
O=C(O)Cc1ccc(NS(=O)(=O)c2ccccc2Br)cc1 | – | – | – | – | – | –
CCN(CC)C(=O)c1cccc(-c2ccc(OC)cc2)c1 | – | – | – | – | – | 21818
CC(=NCCCn1ccnc1)c1c(O)n(C)c(=O)n(C)c1=O | – | – | – | – | – | 19563
Cc1ccc(/C=N/n2c(C)cc(C)c(C#N)c2=O)cc1 | – | – | – | – | – | –
